Results as given in PMC11006913.

Columns and labels:
Assay in all cases: PBM; 200 nM protein, PBS
Details in all cases: dsDNA, one strand shown
HOXC10 = HOXC10 (Homo sapiens, UniProt Q9NYD6 254-340)
HOXA4 [1] = target: HOXA4 (Homo sapiens, UniProt Q00056 201-287, W262R)
HOXA4 [2] = target: HOXA4 (Homo sapiens, UniProt Q00056 201-287, R217L)
HOXA4 [3] = target: HOXA4 (Homo sapiens, UniProt Q00056 201-287)
HOXA4 [4] = target: HOXA4 (Homo sapiens, UniProt Q00056 201-287, W262F)
HOXC9 [5] = target: HOXC9 (Homo sapiens, UniProt P31274 178-260, K195R)
Chain of HOXC9 (Homo sapiens, UniProt P31274 178-260, K195R) (P31274 178-260 K195R): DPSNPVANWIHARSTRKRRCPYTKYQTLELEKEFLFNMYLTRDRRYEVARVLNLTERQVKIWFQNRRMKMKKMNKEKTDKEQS

HOXC9 [6] = target: HOXC9 (Homo sapiens, UniProt P31274 178-260)
Chain of HOXC9 (Homo sapiens, UniProt P31274 178-260) (P31274 178-260): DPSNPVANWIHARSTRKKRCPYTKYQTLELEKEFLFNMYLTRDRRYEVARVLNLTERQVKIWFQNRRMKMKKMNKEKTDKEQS

HOXC9 [7] = target: HOXC9 (Homo sapiens, UniProt P31274 178-260, R193K)
Chain of HOXC9 (Homo sapiens, UniProt P31274 178-260, R193K) (P31274 178-260 R193K): as the sequence (P31274 178-260) above, with R16K counted along it

HOXC9 [8] = target: HOXC9 (Homo sapiens, UniProt P31274 178-260, R222W)
Chain of HOXC9 (Homo sapiens, UniProt P31274 178-260, R222W) (P31274 178-260 R222W): as the sequence (P31274 178-260) above, with R45W counted along it

HOXB4 [9] = target: HOXB4 (Homo sapiens, UniProt P17483 148-234)
Chain of HOXB4 (Homo sapiens, UniProt P17483 148-234) (P17483 148-234): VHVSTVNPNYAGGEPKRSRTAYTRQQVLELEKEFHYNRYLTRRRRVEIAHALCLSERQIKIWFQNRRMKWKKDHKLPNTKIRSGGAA

HOXB9 [10] = target: HOXB9 (Homo sapiens, UniProt P17482 171-250, T197M)
Chain of HOXB9 (Homo sapiens, UniProt P17482 171-250, T197M) (P17482 171-250 T197M): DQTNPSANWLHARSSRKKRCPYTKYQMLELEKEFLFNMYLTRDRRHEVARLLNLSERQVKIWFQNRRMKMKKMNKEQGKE

ALX4 [11] = target: ALX4 (Homo sapiens, UniProt Q9H161 200-286)
Chain of ALX4 (Homo sapiens, UniProt Q9H161 200-286) (Q9H161 200-286): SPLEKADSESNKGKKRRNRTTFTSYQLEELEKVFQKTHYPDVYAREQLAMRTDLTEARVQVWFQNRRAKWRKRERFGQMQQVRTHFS

ALX4 [12] = target: ALX4 (Homo sapiens, UniProt Q9H161 200-286, Q225E)
Chain of ALX4 (Homo sapiens, UniProt Q9H161 200-286, Q225E) (Q9H161 200-286 Q225E): as the sequence (Q9H161 200-286) above, with Q26E counted along it

HOXA2 [13] = target: HOXA2 (Homo sapiens, UniProt O43364 129-215, R185T)
Chain of HOXA2 (Homo sapiens, UniProt O43364 129-215, R185T) (O43364 129-215 R185T): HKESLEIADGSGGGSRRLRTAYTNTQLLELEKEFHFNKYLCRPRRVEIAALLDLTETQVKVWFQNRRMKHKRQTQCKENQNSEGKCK

HOXB9 [14] = target: HOXB9 (Homo sapiens, UniProt P17482 171-250)
Chain of HOXB9 (Homo sapiens, UniProt P17482 171-250) (P17482 171-250): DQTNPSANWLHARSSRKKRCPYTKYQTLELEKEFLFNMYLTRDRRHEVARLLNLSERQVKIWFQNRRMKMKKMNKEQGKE

HOXB4 [15] = target: HOXB4 (Homo sapiens, UniProt P17483 148-234, V174I)
Chain of HOXB4 (Homo sapiens, UniProt P17483 148-234, V174I) (P17483 148-234 V174I): as the sequence (P17483 148-234) above, with V27I counted along it

HOXA2 [16] = target: HOXA2 (Homo sapiens, UniProt O43364 129-215, R185K)
Chain of HOXA2 (Homo sapiens, UniProt O43364 129-215, R185K) (O43364 129-215 R185K): as the sequence (O43364 129-215 R185T) above, with T57K counted along it

HOXB9 [17] = target: HOXB9 (Homo sapiens, UniProt P17482 171-250, R186Q)
Chain of HOXB9 (Homo sapiens, UniProt P17482 171-250, R186Q) (P17482 171-250 R186Q): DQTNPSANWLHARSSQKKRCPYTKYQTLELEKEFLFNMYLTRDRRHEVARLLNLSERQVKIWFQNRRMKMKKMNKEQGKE

HOXA2 [18] = target: HOXA2 (Homo sapiens, UniProt O43364 129-215, Y150S)
Chain of HOXA2 (Homo sapiens, UniProt O43364 129-215, Y150S) (O43364 129-215 Y150S): as the sequence (O43364 129-215 R185T) above, with Y22S, T57R counted along it

HOXA2 [19] = target: HOXA2 (Homo sapiens, UniProt O43364 129-215)
Chain of HOXA2 (Homo sapiens, UniProt O43364 129-215) (O43364 129-215): as the sequence (O43364 129-215 R185T) above, with T57R counted along it

Chain of HOXC10 (Q9NYD6 254-340): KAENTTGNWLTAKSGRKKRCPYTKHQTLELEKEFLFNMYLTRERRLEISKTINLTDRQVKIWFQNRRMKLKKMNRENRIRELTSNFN
Chain of HOXA4 (Homo sapiens, UniProt Q00056 201-287) (Q00056 201-287): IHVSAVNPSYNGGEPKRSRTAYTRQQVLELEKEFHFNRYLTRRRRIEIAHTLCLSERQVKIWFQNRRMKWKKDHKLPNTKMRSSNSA
Chain of HOXA4 (Homo sapiens, UniProt Q00056 201-287, R217L) (Q00056 201-287 R217L): as the sequence (Q00056 201-287) above, with R17L counted along it
Chain of HOXA4 (Homo sapiens, UniProt Q00056 201-287, W262F) (Q00056 201-287 W262F): as the sequence (Q00056 201-287) above, with W62F counted along it
Chain of HOXA4 (Homo sapiens, UniProt Q00056 201-287, W262R) (Q00056 201-287 W262R): as the sequence (Q00056 201-287) above, with W62R counted along it

Row | Sequence | binding signal (HOXC10) | binding signal (HOXA4 [1]) | binding signal (HOXA4 [2]) | binding signal (HOXA4 [3]) | binding signal (HOXA4 [4]) | binding signal (HOXC9 [5]) | binding signal (HOXC9 [6]) | binding signal (HOXC9 [7]) | binding signal (HOXC9 [8]) | binding signal (HOXB4 [9]) | binding signal (HOXB9 [10]) | binding signal (ALX4 [11]) | binding signal (ALX4 [12]) | binding signal (HOXA2 [13]) | binding signal (HOXB9 [14]) | binding signal (HOXB4 [15]) | binding signal (HOXA2 [16]) | binding signal (HOXB9 [17]) | binding signal (HOXA2 [18]) | binding signal (HOXA2 [19])
1 | ACACCGGG | 10.2 upbm affinity estimate (log intensity, higher = more binding, comparable within an allelic series) | – | – | – | – | – | – | – | – | – | – | – | – | – | – | – | – | – | – | –
2 | CCCAACGG | – | 9.93 upbm affinity estimate (log intensity, higher = more binding, comparable within an allelic series) | 9.99 upbm affinity estimate (log intensity, higher = more binding, comparable within an allelic series) | 9.83 upbm affinity estimate (log intensity, higher = more binding, comparable within an allelic series) | 10 upbm affinity estimate (log intensity, higher = more binding, comparable within an allelic series) | – | – | – | – | – | – | – | – | – | – | – | – | – | – | –
3 | ACGGGGGC | – | – | – | – | – | 9.65 upbm affinity estimate (log intensity, higher = more binding, comparable within an allelic series) | 9.77 upbm affinity estimate (log intensity, higher = more binding, comparable within an allelic series) | 9.64 upbm affinity estimate (log intensity, higher = more binding, comparable within an allelic series) | 9.54 upbm affinity estimate (log intensity, higher = more binding, comparable within an allelic series) | – | – | – | – | – | – | – | – | – | – | –
4 | AATTAATA | 12.2 upbm affinity estimate (log intensity, higher = more binding, comparable within an allelic series) | 10.8 upbm affinity estimate (log intensity, higher = more binding, comparable within an allelic series) | 12.3 upbm affinity estimate (log intensity, higher = more binding, comparable within an allelic series) | 13.8 upbm affinity estimate (log intensity, higher = more binding, comparable within an allelic series) | 11.8 upbm affinity estimate (log intensity, higher = more binding, comparable within an allelic series) | 12.8 upbm affinity estimate (log intensity, higher = more binding, comparable within an allelic series) | 12.7 upbm affinity estimate (log intensity, higher = more binding, comparable within an allelic series) | 12.7 upbm affinity estimate (log intensity, higher = more binding, comparable within an allelic series) | 11.3 upbm affinity estimate (log intensity, higher = more binding, comparable within an allelic series) | 13.2 upbm affinity estimate (log intensity, higher = more binding, comparable within an allelic series) | 10.3 upbm affinity estimate (log intensity, higher = more binding, comparable within an allelic series) | 14 upbm affinity estimate (log intensity, higher = more binding, comparable within an allelic series) | 13.4 upbm affinity estimate (log intensity, higher = more binding, comparable within an allelic series) | 12.6 upbm affinity estimate (log intensity, higher = more binding, comparable within an allelic series) | 12 upbm affinity estimate (log intensity, higher = more binding, comparable within an allelic series) | 13.9 upbm affinity estimate (log intensity, higher = more binding, comparable within an allelic series) | 13.1 upbm affinity estimate (log intensity, higher = more binding, comparable within an allelic series) | 11.8 upbm affinity estimate (log intensity, higher = more binding, comparable within an allelic series) | 11.1 upbm affinity estimate (log intensity, higher = more binding, comparable within an allelic series) | 12.1 upbm affinity estimate (log intensity, higher = more binding, comparable within an allelic series)
5 | ATAATTAA | 12.5 upbm affinity estimate (log intensity, higher = more binding, comparable within an allelic series) | 10.9 upbm affinity estimate (log intensity, higher = more binding, comparable within an allelic series) | 13 upbm affinity estimate (log intensity, higher = more binding, comparable within an allelic series) | 14.3 upbm affinity estimate (log intensity, higher = more binding, comparable within an allelic series) | 12.6 upbm affinity estimate (log intensity, higher = more binding, comparable within an allelic series) | 12.9 upbm affinity estimate (log intensity, higher = more binding, comparable within an allelic series) | 12.9 upbm affinity estimate (log intensity, higher = more binding, comparable within an allelic series) | 12.8 upbm affinity estimate (log intensity, higher = more binding, comparable within an allelic series) | 11.2 upbm affinity estimate (log intensity, higher = more binding, comparable within an allelic series) | 13.6 upbm affinity estimate (log intensity, higher = more binding, comparable within an allelic series) | 10.3 upbm affinity estimate (log intensity, higher = more binding, comparable within an allelic series) | 14.5 upbm affinity estimate (log intensity, higher = more binding, comparable within an allelic series) | 14.2 upbm affinity estimate (log intensity, higher = more binding, comparable within an allelic series) | 13.6 upbm affinity estimate (log intensity, higher = more binding, comparable within an allelic series) | 12.1 upbm affinity estimate (log intensity, higher = more binding, comparable within an allelic series) | 14.4 upbm affinity estimate (log intensity, higher = more binding, comparable within an allelic series) | 13.7 upbm affinity estimate (log intensity, higher = more binding, comparable within an allelic series) | 11.9 upbm affinity estimate (log intensity, higher = more binding, comparable within an allelic series) | 11 upbm affinity estimate (log intensity, higher = more binding, comparable within an allelic series) | 13 upbm affinity estimate (log intensity, higher = more binding, comparable within an allelic series)
6 | AATTAATG | 12.2 upbm affinity estimate (log intensity, higher = more binding, comparable within an allelic series) | 10.6 upbm affinity estimate (log intensity, higher = more binding, comparable within an allelic series) | 12.5 upbm affinity estimate (log intensity, higher = more binding, comparable within an allelic series) | 14.1 upbm affinity estimate (log intensity, higher = more binding, comparable within an allelic series) | 11.9 upbm affinity estimate (log intensity, higher = more binding, comparable within an allelic series) | 12.8 upbm affinity estimate (log intensity, higher = more binding, comparable within an allelic series) | 12.8 upbm affinity estimate (log intensity, higher = more binding, comparable within an allelic series) | 12.8 upbm affinity estimate (log intensity, higher = more binding, comparable within an allelic series) | 11 upbm affinity estimate (log intensity, higher = more binding, comparable within an allelic series) | 13.4 upbm affinity estimate (log intensity, higher = more binding, comparable within an allelic series) | 10.2 upbm affinity estimate (log intensity, higher = more binding, comparable within an allelic series) | 14 upbm affinity estimate (log intensity, higher = more binding, comparable within an allelic series) | 13.4 upbm affinity estimate (log intensity, higher = more binding, comparable within an allelic series) | 13 upbm affinity estimate (log intensity, higher = more binding, comparable within an allelic series) | 12.1 upbm affinity estimate (log intensity, higher = more binding, comparable within an allelic series) | 14 upbm affinity estimate (log intensity, higher = more binding, comparable within an allelic series) | 13.5 upbm affinity estimate (log intensity, higher = more binding, comparable within an allelic series) | 11.8 upbm affinity estimate (log intensity, higher = more binding, comparable within an allelic series) | 11 upbm affinity estimate (log intensity, higher = more binding, comparable within an allelic series) | 12.5 upbm affinity estimate (log intensity, higher = more binding, comparable within an allelic series)
7 | TAATTATA | 12.3 upbm affinity estimate (log intensity, higher = more binding, comparable within an allelic series) | 10.8 upbm affinity estimate (log intensity, higher = more binding, comparable within an allelic series) | 12.7 upbm affinity estimate (log intensity, higher = more binding, comparable within an allelic series) | 14.2 upbm affinity estimate (log intensity, higher = more binding, comparable within an allelic series) | 12.1 upbm affinity estimate (log intensity, higher = more binding, comparable within an allelic series) | 12.8 upbm affinity estimate (log intensity, higher = more binding, comparable within an allelic series) | 12.8 upbm affinity estimate (log intensity, higher = more binding, comparable within an allelic series) | 12.7 upbm affinity estimate (log intensity, higher = more binding, comparable within an allelic series) | 11.2 upbm affinity estimate (log intensity, higher = more binding, comparable within an allelic series) | 13.5 upbm affinity estimate (log intensity, higher = more binding, comparable within an allelic series) | 10.3 upbm affinity estimate (log intensity, higher = more binding, comparable within an allelic series) | 14.3 upbm affinity estimate (log intensity, higher = more binding, comparable within an allelic series) | 13.9 upbm affinity estimate (log intensity, higher = more binding, comparable within an allelic series) | 13.6 upbm affinity estimate (log intensity, higher = more binding, comparable within an allelic series) | 11.9 upbm affinity estimate (log intensity, higher = more binding, comparable within an allelic series) | 14.3 upbm affinity estimate (log intensity, higher = more binding, comparable within an allelic series) | 13.7 upbm affinity estimate (log intensity, higher = more binding, comparable within an allelic series) | 11.6 upbm affinity estimate (log intensity, higher = more binding, comparable within an allelic series) | 11.1 upbm affinity estimate (log intensity, higher = more binding, comparable within an allelic series) | 13 upbm affinity estimate (log intensity, higher = more binding, comparable within an allelic series)
